# High-throughput results: PubChem, National Center for Advancing Translational Sciences (NCATS)
# TRPV1 agonist = HTS Assay for Compounds that Act as Agonists of the Vanilloid Receptor 1 | TRPV1-expressing cells, Fluo-8 calcium influx, agonist mode | activation, % at 8.33 µM | 320,000 tested, 0.19% active | AID 540275, 2011; in the data active means activation above about 80%; inconclusive means between about 30% and that limit; further: 0% is about no effect
#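 TRPV1-expressing cells were cultured overnight at 35.5C and loaded with Fluo-8 calcium dye for 40 to 90 min at room temperature. After a 10 s baseline, compound was added and calcium influx was read kinetically for 3 min (ex 480/em 520 nm).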
# TRPML1 ag = qHTS for Agonists of the Human Mucolipin Transient Receptor Potential 1 (TRPML1); activation, % (concentration not given with the values); AID 624414, 2012; 410,000 tested, 0.12% active; TRPML1-expressing cells, Ca2+ dye fluorescence, FDSS; Mucolipin-1 (Homo sapiens), Q9GZU1; in the data active means activation above about 50%; inconclusive means mostly about 30% to 49%; further: 0% is about no effect
# Target sequence (Q9GZU1 whole entry, looked up): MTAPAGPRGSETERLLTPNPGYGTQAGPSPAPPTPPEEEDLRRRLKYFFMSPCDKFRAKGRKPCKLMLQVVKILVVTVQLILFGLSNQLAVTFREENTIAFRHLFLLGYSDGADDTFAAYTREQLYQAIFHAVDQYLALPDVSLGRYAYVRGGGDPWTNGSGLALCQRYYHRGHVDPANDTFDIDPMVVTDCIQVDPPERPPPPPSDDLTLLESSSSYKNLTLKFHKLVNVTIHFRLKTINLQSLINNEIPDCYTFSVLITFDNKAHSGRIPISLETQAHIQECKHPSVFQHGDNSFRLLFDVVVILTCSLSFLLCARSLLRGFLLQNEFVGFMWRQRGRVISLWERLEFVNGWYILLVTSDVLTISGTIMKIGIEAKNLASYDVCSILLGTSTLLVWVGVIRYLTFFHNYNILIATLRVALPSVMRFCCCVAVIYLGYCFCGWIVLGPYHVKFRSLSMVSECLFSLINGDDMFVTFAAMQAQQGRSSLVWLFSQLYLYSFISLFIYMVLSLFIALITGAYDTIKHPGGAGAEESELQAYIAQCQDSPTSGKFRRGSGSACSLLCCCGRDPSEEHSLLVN
#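 Calcium fluorescence on an FDSS kinetic reader gave the read-out. Tet-induced TRPML1-DL cells were plated overnight, dye-loaded (Ca8 with quencher, 45-90 min, room temperature, dark), then read 110 s after compound addition, and again 110 s after 4uM final 54-4 (EC80).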
# TRPV1 PAM = HTS Assay for Compounds that Act as Potentiators of the Vanilloid Receptor 1. 320,000 tested, 0.02% active. TRPV1-expressing cells, Fluo-8 calcium influx, capsaicin EC20 potentiation. potentiation, % at 8.33 µM; in the data active means potentiation above about 80%; inconclusive means between about 30% and that limit; further: 0% is about no effect
#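 Cells expressing TRPV1 were dye-loaded with Fluo-8 and read kinetically: 10 s baseline, 3 min after compound (agonist portion), then 2 min after EC20 capsaicin (allosteric enhancer portion). Calcium-bound dye fluorescence at 480/520 nm.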
# TRPML1 inh = qHTS for Inhibitors of the Human Mucolipin Transient Receptor Potential 1 (TRPML1) | activity change, negative = inhibition, % (test concentration not listed) | TRPML1-inducible cells, Ca2+ dye fluorescence, FDSS; hits give low values; inhibition of EC80 agonist-evoked calcium signal | Mucolipin-1 (Homo sapiens), Q9GZU1 | 390,000 tested, 0.02% active; in the data active means activity change below about -50%; inconclusive means between about -30% and that limit;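 further: stimulus is agonist 54-4 at its EC80 concentration; on the % scale 0 is the no-effect control and ±100 the full control effect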
#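 Calcium fluorescence in TRPML1-DL cells induced overnight with Tet: a 110 s read after compound pin addition, then a 110 s antagonist read after challenge with 54-4 at 4 uM final (EC80).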
# Starred values were filed as active, the others as inactive; ? = inconclusive; . = no result shown. This is a sample that favours compounds with a hit; in the whole collection about 0.27% have one here.
SMILES,TRPV1 agonist,TRPML1 ag,TRPV1 PAM,TRPML1 inh
CC(=O)NC(Cc1ccc(N(CCCl)CCCl)cc1)C(=O)O (centres undefined),-4.2,0.2,5.2,-10.9
O=C(Nc1ccc(Br)cc1C(=O)c1ccccc1)c1ccccc1,.,-0.9,.,-18.5
CCOC(=O)c1cc2c(cn1)[C@H](CCO)NC2,.,-0.4,.,17.1
O=c1cc(C(F)(F)F)c2cc3c4c(c2o1)CCCN4CCC3,?,106.0*,6.5,-1.1
C=Cn1c(P(=S)(N2CCOCC2)N2CCOCC2)cc2c1CCCC2,17.5,68.0*,-13.8,-4.2
CN1/C(=C\C=C2C(=O)NC(=S)NC2=O)C(C)(C)c2ccccc21,98.2*,116.7*,-12.2,-17.7
C[n+]1c(-c2ccccc2)c2cc(N)ccc2c2ccc(N)cc21,7.7,-0.2,-0.8,10.1
Cc1ccc2c(c1Cl)NC(C(=O)O)C1CC(Sc3ccccc3[N+](=O)[O-])C(Cl)C21 (centres undefined),0.8,0.5,8.4,15.8
O=C(Cn1nc(-c2ccc(Cl)cc2)ccc1=O)N1CCC2(CC1)OCCO2,5.6,0.0,105.2*,23.9
Nc1ccc2ccc3cccc[n+]3c2c1,8.0,86.7*,-13.6,-7.1
COC(=O)C1=C(c2ccc(OC)c(OC)c2)C[C@@H]2CC[C@H]1N2C(=O)NCCOc1ccccc1Cl,10.5,0.8,3.2,27.3
O=[N+]([O-])c1ccc(N2CCCCC2)c2ncccc12,3.3,0.0,7.0,32.5
O=[N+]([O-])c1ccc(NCc2ccccc2)c2nonc12,126.2*,77.5*,-7.4,-16.9
Nc1ncc(P(=S)(N2CCOCC2)N2CCOCC2)s1,-1.4,-0.1,5.7,0.7
O=C(Nc1ccc(Br)cc1C(=O)c1ccccc1Cl)c1ccccc1F,.,77.4*,.,-24.4
O=[N+]([O-])c1ccc(N2CCCCCC2)c2nonc12,?,110.2*,-19.5,-21.4
